Source: the antibiotic and cytotoxicity screens of Wong et al. (2023)
Out of some 39,000 compounds screened, about 3,300 (8.5%) were called active. This excerpt belongs to a sample that is enriched for actives.

test system: HepG2; assay: cytotoxicity call (relative viability < 0.9); conditions: 10 µM

SMILES | cytotoxicity call
C[C@@H]1CCCCO[C@H](CN(C)Cc2ccc(Cl)c(Cl)c2)[C@H](C)CN([C@@H](C)CO)C(=O)c2cc(NS(=O)(=O)c3ccc(F)cc3)ccc2O1 | active
COc1cccc(-c2ccc3c(c2)O[C@H](CN(C)C(=O)C2CCOCC2)[C@@H](C)CN([C@H](C)CO)S3(=O)=O)c1 | inactive
C[C@H]1CN([C@@H](C)CO)C(=O)c2cc(NS(=O)(=O)c3ccc(F)cc3)ccc2O[C@H]1CN(C)Cc1ccc(-c2ccccc2)cc1 | inactive
Cc1ccc(S[C@]2(C(=O)NCC(C)C)CC(=O)N(Cc3ccccc3)[C@@H]2c2ccc(CO)cc2)cc1 | inactive
Cc1noc(C)c1NC(=O)Nc1ccc2c(c1)C(=O)N([C@H](C)CO)C[C@@H](C)[C@H](CN(C)C(=O)Nc1ccc(C(F)(F)F)cc1)OCCCC[C@@H](C)O2 | inactive
CC(C)NC(=O)N(C)C[C@H]1Oc2c(NC(=O)Nc3ccc4c(c3)OCO4)cccc2C(=O)N([C@H](C)CO)C[C@H]1C | inactive
O=C(C[C@@H]1C[C@@H]2c3cc(NS(=O)(=O)c4ccc(F)cc4)ccc3O[C@@H]2[C@H](CO)O1)NCCc1ccccc1 | inactive
C[C@@H]1CN([C@H](C)CO)C(=O)c2cc(NS(=O)(=O)c3ccc(F)cc3)ccc2O[C@@H]1CN(C)Cc1ccc(-c2ccccc2)cc1 | active
COc1ccc(S(=O)(=O)N(C)C[C@H]2OCCCC[C@@H](C)Oc3ccc(NS(=O)(=O)c4cn(C)cn4)cc3C(=O)N([C@H](C)CO)C[C@H]2C)cc1 | active
C[C@H](CO)N1C[C@H](C)[C@@H](CN(C)C(=O)Nc2ccc(F)cc2)Oc2ccc(NC(=O)CCCCCC(=O)Nc3ccccc3N)cc2CC1=O | inactive
C[C@@H]1CCCCO[C@@H](CN(C)Cc2ccccc2)[C@@H](C)CN([C@@H](C)CO)C(=O)c2cc(NC(=O)Nc3cccc4ccccc34)ccc2O1 | inactive
Cc1ccc(-c2cnc3c(c2)C(=O)N([C@H](C)CO)C[C@H](C)[C@@H](CN(C)C(=O)Cc2cccnc2)O3)cc1 | inactive
COc1cc2c(cc1OC)-c1onc(-c3ccc(OCCO[Si](C(C)C)(C(C)C)C(C)C)cc3)c1CCCN(C[C@@H](C)OC(=O)NCCCCCC(=O)NO)CC2 | active
C[C@@H]1CN([C@@H](C)CO)C(=O)c2cc(/C=C/c3ccccc3)cnc2O[C@H]1CN(C)C(=O)c1cnccn1 | inactive
C[C@H](CO)N1C[C@H](C)[C@@H](CN(C)S(=O)(=O)c2cccs2)Oc2ccc(NS(=O)(=O)c3ccc(F)cc3)cc2CC1=O | inactive
COc1ccc(NC(=O)Nc2ccc3c(c2)C(=O)N([C@@H](C)CO)C[C@H](C)[C@H](CN(C)CC2CCCCC2)OCCCC[C@H](C)O3)cc1 | active
C[C@@H]1CN([C@H](C)CO)C(=O)Cc2cc(NC(=O)Nc3cccc4ccccc34)ccc2O[C@H]1CN(C)Cc1ccccc1 | inactive
C[C@@H]1CN([C@@H](C)CO)C(=O)Cc2cc(NS(=O)(=O)c3cn(C)cn3)ccc2O[C@@H]1CN(C)Cc1ccc(C(=O)Nc2ccccc2N)cc1 | inactive
C[C@@H]1CN([C@H](C)CO)C(=O)c2cccc(NC(=O)Nc3ccc(C(F)(F)F)cc3)c2O[C@@H]1CN(C)S(=O)(=O)c1ccc(Cl)cc1 | inactive
C[C@@H]1CN([C@H](C)CO)C(=O)c2cccc(NC(=O)CCCCCC(=O)Nc3ccccc3N)c2O[C@@H]1CN(C)C(=O)Nc1ccc(C(F)(F)F)cc1 | inactive
COc1ccc(NC(=O)Nc2ccc3c(c2)[C@@H]2C[C@H](CC(=O)NCc4ccccn4)O[C@H](CO)[C@@H]2O3)cc1 | inactive
C[C@@H]1CCCCO[C@H](CN(C)C(=O)NC2CCCCC2)[C@H](C)CN([C@H](C)CO)C(=O)c2cc(NC(=O)NC3CCCCC3)ccc2O1 | active
C[C@H]1CN([C@@H](C)CO)C(=O)Cc2cc(NC(=O)Cn3cnnn3)ccc2O[C@H]1CN(C)C(=O)Nc1ccc(C(F)(F)F)cc1 | inactive

SMILES | cytotoxicity call
COc1ccc(CN(C)C[C@H]2OCCCC[C@@H](C)Oc3ccc(NS(=O)(=O)c4ccc(F)cc4)cc3C(=O)N([C@H](C)CO)C[C@@H]2C)cc1 | inactive
C[C@H](CO)N1C[C@H](C)[C@@H](CN(C)Cc2ccc(Cl)c(Cl)c2)Oc2ccc(NC(=O)Cc3cn(C)c4ccccc34)cc2C1=O | inactive
CCn1nnc2c(SCC(N)=O)ncnc21 | inactive
COCCNC(=O)C[C@@H]1C[C@@H]2c3cc(NS(C)(=O)=O)ccc3O[C@@H]2[C@@H](CO)O1 | inactive
CC(=O)OC1CCC2(C)C(CCC3C2CC(=O)C2(C)C3CC3OC4(CCC(C)CO4)C(C)C32)C1 (centres undefined) | inactive
COc1ccc(S(=O)(=O)N(C)C[C@H]2Oc3c(NC(=O)c4ccncc4)cccc3C(=O)N([C@@H](C)CO)C[C@H]2C)cc1 | active
C[C@@H]1CCCCO[C@@H](CN(C)CC2CCCCC2)[C@H](C)CN([C@H](C)CO)C(=O)c2cc(NS(=O)(=O)c3ccc(Cl)cc3)ccc2O1 | active
C[C@@H]1CN([C@H](C)CO)C(=O)Cc2cc(NC(=O)Nc3ccc(C(F)(F)F)cc3)ccc2O[C@H]1CN(C)C(=O)Nc1ccc(C(F)(F)F)cc1 | inactive
Cc1ccc(CSc2ncc(C(F)(F)F)cc2Cl)cc1 | inactive
CC(C)N1CC=C[C@@]23O[C@@H]4C=CCOC(=O)[C@@H]4[C@H]2C(=O)N([C@@H](C)CO)[C@@H]3C1=O | inactive
Cc1ccc(S(=O)(=O)Nc2ccc3c(c2)C(=O)N([C@@H](C)CO)C[C@H](C)[C@@H](CN(C)Cc2ccc(C(F)(F)F)cc2)OCCCC[C@H](C)O3)cc1 | active
C[C@@H]1CN([C@H](C)CO)C(=O)Cc2cc(NS(=O)(=O)c3ccc(F)cc3)ccc2O[C@@H]1CN(C)Cc1ccc(Cl)c(Cl)c1 | active
COc1ccc(S(=O)(=O)N(C)C[C@H]2Oc3ccc(NS(=O)(=O)c4cn(C)cn4)cc3CC(=O)N([C@H](C)CO)C[C@H]2C)cc1 | inactive
C[C@@H]1CN([C@H](C)CO)C(=O)c2cc(NC(=O)Nc3ccccc3)ccc2O[C@H]1CN(C)C(=O)Nc1ccc(C(F)(F)F)cc1 | inactive
C[C@H](CO)N1C[C@H](C)[C@@H](CN(C)Cc2ccc3c(c2)OCO3)Oc2ncc(C#CCN(C)C)cc2C1=O | inactive
C[C@@H]1CCCCO[C@H](CN(C)C(=O)C2CCCCC2)[C@H](C)CN([C@@H](C)CO)C(=O)c2cc(NC(=O)Nc3ccc4c(c3)OCO4)ccc2O1 | inactive
C[C@@H]1CCCCO[C@H](CN(C)Cc2ccc3c(c2)OCO3)[C@@H](C)CN([C@@H](C)CO)C(=O)c2cc(NC(=O)Nc3cccc4ccccc34)ccc2O1 | active
C[C@@H]1CN([C@@H](C)CO)C(=O)c2cc(C3=CCCC3)cnc2O[C@@H]1CN(C)C(=O)Nc1ccc(C(F)(F)F)cc1 | inactive
C[C@H]1CN([C@@H](C)CO)C(=O)c2cc(NC(=O)CCC(F)(F)F)ccc2O[C@@H]1CN(C)Cc1ccc(-c2ccccc2)cc1 | active
COc1ccc([C@H]([C@H](Cc2ccccc2)OC(C)=O)N(CC#C[C@@H](O[Si](c2ccccc2)(c2ccccc2)C(C)(C)C)c2ccccc2)[C@@H](Cc2ccccc2)C(OC)OC)cc1 | inactive
O=C(OCC(O)CO)c1ccccc1Nc1ccnc2cc(Cl)ccc12 (centres undefined) | inactive
CC=Cc1ccc2n(c1=O)C[C@@H]1[C@@H](CO)[C@H](C(=O)NCCc3cn(C)cn3)N(C(=O)CC)[C@H]21 | inactive
C[C@H](CO)N1C[C@H](C)[C@H](CN(C)Cc2ccc(Cl)c(Cl)c2)Oc2ccc(NS(=O)(=O)c3ccccc3)cc2CC1=O | inactive

SMILES | cytotoxicity call
C[C@@H]1CN([C@H](C)CO)C(=O)c2cc(NC(=O)Nc3cccc4ccccc34)ccc2O[C@H]1CN(C)Cc1ccc(Oc2ccccc2)cc1 | active
C[C@H]1CN([C@@H](C)CO)C(=O)c2cc(NS(=O)(=O)c3cn(C)cn3)ccc2O[C@H]1CN(C)Cc1ccccc1 | inactive
Cc1noc(C)c1S(=O)(=O)N(C)C[C@H]1OCCCC[C@H](C)Oc2ccc(NC(=O)Nc3ccccc3)cc2C(=O)N([C@H](C)CO)C[C@@H]1C | inactive
COc1ccc(S(=O)(=O)N(C)C[C@@H]2Oc3ccc(NC(=O)Cn4cnnn4)cc3CC(=O)N([C@H](C)CO)C[C@@H]2C)cc1 | inactive
O=C(C[C@@H]1CC[C@H](NC(=O)c2ccc(F)cc2)[C@@H](CO)O1)NCc1ccncn1 | inactive
C[C@@H]1CCCCO[C@@H](CN(C)C(=O)Nc2ccc3c(c2)OCO3)[C@@H](C)CN([C@@H](C)CO)C(=O)c2cc(NC(=O)Nc3ccc(C(F)(F)F)cc3)ccc2O1 | inactive
O=C(C[C@@H]1CC[C@H]2[C@@H](COC[C@@H](O)CN2CC2CCOCC2)O1)N1CCOCC1 | inactive
C[C@@H]1CN([C@@H](C)CO)C(=O)c2cccc(NC(=O)Nc3ccc(F)cc3)c2O[C@H]1CN(C)Cc1ccc(Oc2ccccc2)cc1 | inactive
C[C@H]1CN([C@@H](C)CO)C(=O)c2cccc(NC(=O)Nc3cccc4ccccc34)c2O[C@H]1CN(C)Cc1ccc(C(=O)Nc2ccccc2N)cc1 | active
C=CCN([C@@H](Cc1ccccc1)[C@@H](O)c1cn(CCCNC(=O)C(=O)NC)nn1)S(=O)(=O)c1ccccc1[N+](=O)[O-] | inactive
C/C=C/C(=O)c1cc(Cl)ccc1O | inactive
COc1ccc(NC(=O)Nc2ccc3c(c2)C(=O)N([C@H](C)CO)C[C@H](C)[C@H](CN(C)Cc2ccc(C(F)(F)F)cc2)OCCCC[C@H](C)O3)cc1 | inactive
COc1ccc([C@@H]2C/C=C\C[C@@H](c3cccc(Cl)c3)NC(=O)[C@@H](c3ccccc3)CC(=O)N2)c(OC)c1 | inactive
C[C@H]1CN([C@@H](C)CO)C(=O)c2cccc(NC(=O)CCCCCC(=O)Nc3ccccc3N)c2O[C@H]1CN(C)CC1CCCCC1 | inactive
CO[C@H]1CN(C)C(=O)c2cc(NC(=O)Nc3cccc(F)c3)ccc2OC[C@H](C)N(C(=O)Nc2c(C)noc2C)C[C@H]1C | inactive
C[C@@H]1CN([C@@H](C)CO)C(=O)c2cccc(NC(=O)Nc3ccc(F)cc3)c2O[C@@H]1CN(C)C(=O)Nc1cccc2ccccc12 | inactive
C[C@H]1CCCCO[C@H](CN(C)S(=O)(=O)c2ccc(Cl)cc2)[C@@H](C)CN([C@@H](C)CO)C(=O)c2cc(NC(=O)Nc3ccc(C(F)(F)F)cc3)ccc2O1 | inactive
C[C@H]1CCCCO[C@@H](CN(C)C(=O)Cc2ccccc2)[C@@H](C)CN([C@@H](C)CO)C(=O)c2cc(NS(=O)(=O)c3ccc(F)cc3)ccc2O1 | active
CC(C)(C)OC(=O)CC[C@@]12N=C(c3ccc(OCCCO)cc3)O[C@@H]1c1ccccc1CN(Cc1ccccc1)C2=O | active
C[S+](CC[C@H](N)C(=O)O)C[C@H]1O[C@@H](n2cnc3c(N)ncnc32)[C@H](O)[C@@H]1O (some centres undefined) | inactive
Nn1c(CO)nc2ccccc21 | inactive
COc1ccc(COC[C@]23N=C4SCc5ccccc5C(=O)N4[C@H](c4ccccc4O2)[C@H]3CO[Si](C)(C)C(C)(C)C)cc1 | inactive
C[C@@H]1CCCCO[C@H](CN(C)Cc2ccc(C(=O)O)cc2)[C@@H](C)CN([C@@H](C)CO)C(=O)c2cc(NC(=O)Nc3cccc4ccccc34)ccc2O1 | inactive
